Screening results from PubChem.
Sampled rows, rich in hits. Any-hit rate of the full collection: about 3.3%.
esBAF inh – SWI/SNF esBAF complex inhibition; mouse ES cells, Bmi1-luciferase knock-in reporter, 24 h; 100% = twice the neutral-well signal; reporter increase, % at 12.5 µM; hit rate 2% among 350,000; in the data active = activation above about 40%; inconclusive = no clear call, values can overlap the other calls;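 note: a rise in the Bmi1 reporter signal indicates esBAF inhibition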
Statin myotox sup – suppressors of simvastatin-induced myotoxicity in C2C12 myotubes | ATP luminescence, 48 h; scaled: DMSO 0, geranylgeraniol control 100 | rescue of ATP level, % at 7.49 µM | hit rate 0.78% among 330,000 | AID 602340;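 active = mean ATP rescue above about 67%, or every replicate alone reaching that limit, limit read from the data, passing the limit was not always enough; inconclusive = no clear call, values can overlap the other calls; inactive = mean under the limit and some replicate under it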;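 note: myotubes were challenged with 10 µM simvastatin during compound exposure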
Wnt bcat act – activators of Wnt/beta-catenin signaling. AID 743398. Wnt/beta-catenin reporter cell assay, activator, plate reader. activation, % at 9.35 µM. hit rate 1.2% among 300,000; in the data active = activation above about 30%, passing the limit was not always enough; inconclusive = no clear call, values can overlap the other calls
FXN GAA850 act – activators of GAA850 frataxin (FXN) promoter | HEK293 lucGAA850 FXN promoter luciferase reporter, 24 h; percent of 10 µM SAHA response | activation, % at 6 µM | hit rate 0.56% among 360,000;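 active = activation above the average of all compounds screened plus 3 SD, cutoff fixed separately per campaign, cut at about 7.5% in these data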
MITF TRPM1 HTS – increases MITF-driven TRPM1 promoter luciferase signal; SK-MEL-5 TRPM1-promoter luciferase, 24 h; % of positive control, neutral wells = 0; activation, % at 12.5 µM; hit rate 0.75% among 300,000; AID 588334;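 active = mean activation of at least 80% with every replicate also reaching 80%; inconclusive = mean reaches 80% but some replicate falls short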
Numbers stand for hits; i = inactive; ? = inconclusive; nt = no result given.

SMILES | esBAF inh | Statin myotox sup | Wnt bcat act | FXN GAA850 act | MITF TRPM1 HTS
Cc1nnc(NC(=O)C2CCCN(S(=O)(=O)Cc3ccccc3)C2)s1 (stereo not given) | i | 119.7 | nt | i | i
O=c1oc2ccccc2c2[nH]ccc12 | i | i | i | i | i
CCCCn1c(SCc2ccccn2)nc2c1c(=O)n(C)c(=O)n2C | i | 117 | i | i | i
CCN1C(=NCC2CC2)N[C@@H](c2cccc(C(F)(F)F)c2)C(C(=O)OC)=C1C | i | i | nt | i | i
CCOC(=O)c1ccc(Nc2ncnc3nc[nH]c23)cc1 | i | i | 56 | i | 121
Cc1ccc2oc(-c3ccc(NC(=O)CC(C)C)cc3)nc2c1 | 50 | i | i | i | 101
O=[N+]([O-])c1ccc(Sc2cc[n+]([O-])c3ccccc23)c([N+](=O)[O-])c1 | i | 80 | i | i | i
Cc1cc(C(=O)Nc2ccc3[nH]ccc3c2)no1 | i | i | 59 | i | i
Cc1cccc2sc(NC(=O)C3CC3)nc12 | i | i | i | i | i
O=C(Cc1c(F)c(F)c(F)c(F)c1F)OC12CC3CC(C1)C(=O)C(C3)C2 | i | i | i | i | i
CC1=C(C(=O)Nc2ccc(CC(=O)NCc3ccc(OC(C)C)cc3)cc2)SCCO1 | 45.9 | i | i | i | i
O=C(Nc1cccnc1)c1cc(-c2ccc(Cl)cc2Cl)on1 | i | i | 43 | i | i
Cc1cc(C(=O)Nc2cccc3c2O[C@@H](CN(C)S(=O)(=O)c2ccccc2)[C@@H](C)CN([C@@H](C)CO)C3=O)n(C)n1 | i | i | nt | nt | nt
CCOC(=O)N1CCN(C(=O)CNCc2cccs2)CC1 | i | 93 | i | i | i
COC(=O)c1ccc(-c2ccc(/C=N/N3C(=O)C4C5C=CC(CC5)C4C3=O)o2)cc1 (stereo not given) | 60 | i | i | i | i
Fc1cccc(F)c1CSc1nc2ccccc2[nH]1 | 42 | i | nt | i | i
Nc1nnc(/C=C/c2ccccc2Cl)s1 | nt | nt | 54.8 | i | nt
C[C@H](CO)N1C[C@H](C)[C@H](CN(C)C(=O)Nc2ccc3c(c2)OCO3)Oc2ncc(C#Cc3ccc(F)cc3)cc2C1=O | i | 74.1 | nt | nt | nt
CCCCNC(=O)C1(C)CCCCCN1Cc1cc2ccccc2o1 (stereo not given) | i | 77.1 | i | i | nt
c1ccc(-n2ncc3c(N4CCCCC4)ncnc32)cc1 | i | i | i | i | i
Cc1noc(C)c1NC(=O)N(C)C[C@@H]1Oc2ccc(NC(=O)Cc3cn(C)c4ccccc34)cc2C(=O)N([C@@H](C)CO)C[C@H]1C | i | i | nt | nt | nt
CC1(C(=O)Nc2ccc3c(c2)OCO3)CCN1C(=O)C1(c2ccc(Cl)cc2)CC1 (stereo not given) | i | i | 51 | i | nt
CN1c2ccc(Br)cc2[C@@H]2[C@@H](CCN2C(=O)Nc2ccccc2F)[C@@H]1CO | i | i | nt | nt | nt
CCN1C(=NCc2ccco2)N[C@@H](c2cccc(C(F)(F)F)c2)C(C(=O)OC)=C1C | i | 88 | i | i | i
Cc1noc(C)c1NC(=O)N(C)C[C@@H]1OCCCC[C@H](C)Oc2ccc(NS(=O)(=O)c3ccc(Cl)cc3)cc2C(=O)N([C@@H](C)CO)C[C@@H]1C | i | nt | nt | nt | nt
SMILES | esBAF inh | Statin myotox sup | Wnt bcat act | FXN GAA850 act | MITF TRPM1 HTS
COCCNc1c(-c2ccc(OC)cc2)nc2ccc(Cl)cn12 | nt | nt | i | i | i
CC(C)C(=O)Nc1cccc(C(=O)Nc2nnc(C(C)C)s2)c1 | i | i | nt | i | 91
C[C@@H]1CN([C@@H](C)CO)C(=O)c2cccc(NS(=O)(=O)c3ccc(Cl)cc3)c2O[C@H]1CN(C)CC1CC1 | i | i | nt | nt | nt
COc1ccc(S(=O)(=O)N(C)C[C@H]2OCCCC[C@H](C)Oc3ccc(NC(=O)Nc4cccc5ccccc45)cc3C(=O)N([C@H](C)CO)C[C@H]2C)cc1 | i | nt | nt | nt | nt
COc1ccc(-c2nc(CS(=O)CC(=O)NC3CCCC3)c(C)o2)cc1OC (stereo not given) | i | i | i | i | i
CC(=O)/C(=C(/O)c1ccccc1)c1nc2ccccc2[nH]1 | i | i | i | i | 85
CNC[C@@H]1OCCCC[C@H](C)Oc2ccc(NS(=O)(=O)c3ccc(OC)cc3)cc2C(=O)N([C@H](C)CO)C[C@H]1C | i | i | nt | nt | nt
O=Cc1c(OCc2ccccc2)ccc2ccccc12 | 100 | i | i | i | i
COc1ccccc1CN1CC(C(=O)N2CCCCO2)CCC1=O (stereo not given) | i | i | i | i | i
NCCNC(=O)c1c(NC(=O)c2ccccc2)sc2c1CCCC2 | 68 | i | i | i | i
CN(C)CC(=O)N[C@@H]1CC[C@@H](CCNC(=O)Nc2ccc(C(F)(F)F)cc2)O[C@@H]1CO | i | i | nt | nt | nt
CC(C)c1ccc(CNc2ccc([N+](=O)[O-])cn2)cc1 | nt | nt | i | i | 89
COc1ccc(C#Cc2ccc3c(c2)O[C@H](CN(C)C(=O)Nc2cccc(OC)c2)[C@H](C)CN([C@H](C)CO)S3(=O)=O)cc1 | i | 92.4 | nt | nt | nt
Cn1c(SCc2c(Cl)cccc2Cl)nnc1-c1cccs1 | 47.9 | i | nt | i | i
CO[C@@H]1CN(C)C(=O)c2cc(NC(=O)Cc3ccccc3)ccc2OC[C@H](C)NC[C@H]1C | i | i | nt | nt | nt
CC(=O)/C=C/c1ccc2ccccc2n1 | nt | nt | nt | i | i
Cc1ccc2nc(SCC(=O)c3cc(C)n(C)c3C)[nH]c2c1 | nt | nt | nt | i | i
CCCC#Cc1cnc2c(c1)C(=O)N([C@H](C)CO)C[C@H](C)[C@H](CN(C)C(=O)c1cccnc1)O2 | i | i | nt | nt | nt
CC1CCC(NC(=O)C(=O)Nc2ccc3c(c2)OCO3)CC1 (stereo not given) | 56 | i | 32 | i | i
O=C(C[C@@H]1CC[C@H]2[C@@H](COC[C@@H](O)CN2C(=O)c2ccc(F)cc2)O1)NC1Cc2ccccc2C1 | i | i | nt | nt | nt
C[C@H](CO)N1C[C@H](C)[C@H](CN(C)C(=O)CC2CC2)Oc2cc(-c3ccncc3)ccc2S1(=O)=O | i | i | nt | nt | nt
Cc1cc(C)c2c(c1)/C(=N/NS(=O)(=O)c1ccccc1)CCC2 | i | 136 | nt | i | i
O=C(Nc1ccccc1)OC1CCS(=O)(=O)C1 (stereo not given) | nt | nt | i | i | i
CO[C@@H]1CN(C)C(=O)c2ccc(NS(=O)(=O)c3cn(C)cn3)cc2OC[C@H](C)NC[C@@H]1C | i | i | nt | nt | nt
Cc1cc(C)c2nc(N3CCCC(C(=O)NC4CCCC4)C3)sc2c1 (stereo not given) | 58 | i | i | i | i
SMILES | esBAF inh | Statin myotox sup | Wnt bcat act | FXN GAA850 act | MITF TRPM1 HTS
C[C@@H]1CN([C@@H](C)CO)S(=O)(=O)c2ccc(C3=CCCC3)cc2O[C@H]1CN(C)C(=O)C1CC1 | nt | i | nt | nt | nt
C[C@@H](CO)NC(=O)[C@H]1O[C@@H](n2cnc3c(N)ncnc32)[C@H](O)[C@@H]1O | i | i | nt | nt | nt
COC(=O)C(C)Sc1nc2c(cnn2-c2ccc(C)cc2)c(=O)[nH]1 (stereo not given) | i | 106 | nt | i | i
C[C@@H]1CN([C@H](C)CO)S(=O)(=O)c2ccc(C#CC3CCCCC3)cc2O[C@@H]1CN(C)C | i | i | nt | nt | nt
C[C@@H]1CN([C@@H](C)CO)C(=O)c2cc(NC(=O)CCC(F)(F)F)ccc2O[C@@H](C)CCCCO[C@@H]1CN(C)C(=O)Nc1ccc(C(F)(F)F)cc1 | i | nt | nt | nt | nt
C=CCNC(=O)c1ccc2c3n(nc2c1)-c1ccc(Cl)cc1CO3 | 53 | i | 44 | i | 90
Cc1ccsc1C(=O)Nc1ccc(OCc2ccccc2)cc1 | 54 | i | i | i | i
CN(C)c1ccc(NC(=O)c2sc(SCC(=O)Nc3nccs3)nc2N)cc1 | 53 | i | 47 | i | i
COCC(=O)N(C)C[C@H]1Oc2ncc(-c3ccc(C#N)cc3)cc2C(=O)N([C@@H](C)CO)C[C@H]1C | i | i | nt | nt | nt
